# Data as given in paper PMC7862700, “An all-to-all approach to the identification of sequence-specific readers for epigenetic DNA modifications on cytosine”.
# How the values were obtained:
# Assay in all cases: DAPPL (digital affinity profiling via proximity ligation, sequencing); 10 mM Tris-HCl pH 7.5, 50 mM NaCl, 1 mM DTT, 4% glycerol, room temperature, 30 min; GST-TFs on glutathione beads, 16-mer random dsDNA library, 0.1% formaldehyde crosslink after washing; high values mean tight binding
# [1] = target: T1, FLI1 (Homo sapiens, UniProt Q01543 1-452); conditions: protein: recombinant; tags: N-terminal GST; dsDNA, one strand shown
# T1 sequence: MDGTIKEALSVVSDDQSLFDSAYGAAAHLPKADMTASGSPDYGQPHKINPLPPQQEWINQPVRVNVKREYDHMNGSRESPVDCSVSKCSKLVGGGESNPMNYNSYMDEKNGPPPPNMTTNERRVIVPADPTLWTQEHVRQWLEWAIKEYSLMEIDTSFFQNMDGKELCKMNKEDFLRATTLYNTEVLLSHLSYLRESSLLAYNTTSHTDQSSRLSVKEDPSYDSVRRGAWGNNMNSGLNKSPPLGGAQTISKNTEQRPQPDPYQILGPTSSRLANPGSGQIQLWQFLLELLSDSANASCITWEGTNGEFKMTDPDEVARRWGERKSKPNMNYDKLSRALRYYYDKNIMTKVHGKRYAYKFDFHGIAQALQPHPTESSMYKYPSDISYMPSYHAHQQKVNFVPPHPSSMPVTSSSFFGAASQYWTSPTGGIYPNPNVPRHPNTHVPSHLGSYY
# How it was run: (§1)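 In yeast, human transcription factors were expressed with a GST fusion, then pulled down on glutathione beads and given DNA barcodes. Pooled with a tag-only sample, they were exposed to 200 nmole of a 16-mer random double-stranded DNA library (Tris/NaCl/DTT/glycerol buffer, room temperature, 30 min), washed, crosslinked with 0.1% formaldehyde, proximity-ligated using BsaI/T4 ligase for 1 h at 37 °C, PCR-amplified and read on an Illumina NextSeq500. Each hexamer's frequency of reads for a factor, divided by the matching frequency for the tag-only sample, gives the binding signal.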
# [2] = target: T2, ELK1 (Homo sapiens, UniProt P19419 1-428); conditions: protein: recombinant; tags: N-terminal GST; dsDNA, one strand shown
# T2 sequence: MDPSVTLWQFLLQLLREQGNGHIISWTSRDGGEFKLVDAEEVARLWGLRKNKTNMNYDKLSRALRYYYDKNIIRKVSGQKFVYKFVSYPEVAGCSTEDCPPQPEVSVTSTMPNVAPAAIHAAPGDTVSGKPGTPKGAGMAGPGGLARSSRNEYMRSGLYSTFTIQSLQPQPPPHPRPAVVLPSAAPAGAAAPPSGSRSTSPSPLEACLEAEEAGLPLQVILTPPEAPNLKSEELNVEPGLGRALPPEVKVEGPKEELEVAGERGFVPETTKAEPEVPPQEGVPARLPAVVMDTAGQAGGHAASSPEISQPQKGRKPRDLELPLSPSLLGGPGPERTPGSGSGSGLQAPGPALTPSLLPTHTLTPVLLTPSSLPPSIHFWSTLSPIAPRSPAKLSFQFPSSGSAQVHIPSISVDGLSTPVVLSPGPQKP
# How it was run: as §1
# [3] = target: T3, GABPA (Homo sapiens, UniProt Q06546 1-454); conditions: protein: recombinant; tags: N-terminal GST; dsDNA, one strand shown
# T3 sequence: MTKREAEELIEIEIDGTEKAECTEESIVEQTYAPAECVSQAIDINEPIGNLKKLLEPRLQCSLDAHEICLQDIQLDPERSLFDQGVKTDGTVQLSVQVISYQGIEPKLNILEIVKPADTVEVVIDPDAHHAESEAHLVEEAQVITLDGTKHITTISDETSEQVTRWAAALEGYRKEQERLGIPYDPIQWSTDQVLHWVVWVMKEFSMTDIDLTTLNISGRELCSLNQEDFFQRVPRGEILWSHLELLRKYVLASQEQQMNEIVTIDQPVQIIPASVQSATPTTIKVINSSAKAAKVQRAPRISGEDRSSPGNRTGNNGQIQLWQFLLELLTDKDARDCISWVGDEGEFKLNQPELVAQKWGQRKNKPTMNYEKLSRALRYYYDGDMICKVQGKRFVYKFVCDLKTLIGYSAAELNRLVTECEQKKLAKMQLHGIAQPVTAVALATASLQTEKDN
# How it was run: as §1
# [4] = target: T4, ERG (Homo sapiens, UniProt P11308 1-479); conditions: protein: recombinant; tags: N-terminal GST; dsDNA, one strand shown
# T4 sequence: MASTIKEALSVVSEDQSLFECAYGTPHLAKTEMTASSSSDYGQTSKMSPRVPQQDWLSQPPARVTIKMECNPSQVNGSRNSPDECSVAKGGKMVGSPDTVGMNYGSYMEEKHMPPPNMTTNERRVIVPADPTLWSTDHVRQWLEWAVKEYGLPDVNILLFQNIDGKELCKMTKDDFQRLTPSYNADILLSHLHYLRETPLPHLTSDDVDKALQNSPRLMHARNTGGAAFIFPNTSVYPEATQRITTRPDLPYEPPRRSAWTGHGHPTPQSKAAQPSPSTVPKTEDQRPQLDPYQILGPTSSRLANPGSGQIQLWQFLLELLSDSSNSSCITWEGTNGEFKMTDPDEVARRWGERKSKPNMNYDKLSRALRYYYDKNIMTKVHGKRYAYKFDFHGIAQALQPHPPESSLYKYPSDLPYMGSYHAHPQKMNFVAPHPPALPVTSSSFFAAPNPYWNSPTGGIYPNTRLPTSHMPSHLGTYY
# How it was run: as §1
# [5] = target: ELF1 (Homo sapiens, UniProt P32519 1-619); conditions: protein: recombinant; tags: N-terminal GST; dsDNA, one strand shown
# How it was run: as §1
# [6] = target: T5, EHF (Homo sapiens, UniProt Q9NZC4 1-300); conditions: protein: recombinant; tags: N-terminal GST; dsDNA, one strand shown
# T5 sequence: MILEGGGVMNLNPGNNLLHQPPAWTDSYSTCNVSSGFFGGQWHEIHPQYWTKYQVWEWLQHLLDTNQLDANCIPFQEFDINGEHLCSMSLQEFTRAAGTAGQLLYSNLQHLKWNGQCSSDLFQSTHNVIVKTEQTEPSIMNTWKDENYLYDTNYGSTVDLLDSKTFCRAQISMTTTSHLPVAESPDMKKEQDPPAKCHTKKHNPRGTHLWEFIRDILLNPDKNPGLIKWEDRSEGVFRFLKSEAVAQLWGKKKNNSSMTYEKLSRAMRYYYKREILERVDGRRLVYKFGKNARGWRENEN
# How it was run: as §1
# [7] = target: SPI1 (Homo sapiens, UniProt P17947 1-270); conditions: protein: recombinant; tags: N-terminal GST; dsDNA, one strand shown
# How it was run: as §1
# [8] = target: SPIB (Homo sapiens, UniProt Q01892 1-262); conditions: protein: recombinant; tags: N-terminal GST; dsDNA, one strand shown
# How it was run: as §1
# [9] = target: T6, ELK3 (Homo sapiens, UniProt P41970 1-407); conditions: protein: recombinant; tags: N-terminal GST; dsDNA, one strand shown
# T6 sequence: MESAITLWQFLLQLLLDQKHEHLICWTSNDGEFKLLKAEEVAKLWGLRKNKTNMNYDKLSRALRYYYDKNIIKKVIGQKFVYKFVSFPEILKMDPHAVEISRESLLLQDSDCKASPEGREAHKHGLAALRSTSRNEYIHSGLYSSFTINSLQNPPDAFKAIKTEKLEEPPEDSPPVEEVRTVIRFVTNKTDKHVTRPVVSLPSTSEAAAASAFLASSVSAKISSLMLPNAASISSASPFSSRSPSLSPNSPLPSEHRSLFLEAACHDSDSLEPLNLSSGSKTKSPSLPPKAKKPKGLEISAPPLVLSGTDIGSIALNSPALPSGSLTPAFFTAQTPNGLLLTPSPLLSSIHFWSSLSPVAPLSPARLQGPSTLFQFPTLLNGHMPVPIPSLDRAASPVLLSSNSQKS
# How it was run: as §1
# [10] = target: T7, FEV (Homo sapiens, UniProt Q99581 1-238); conditions: protein: recombinant; tags: N-terminal GST; dsDNA, one strand shown
# T7 sequence: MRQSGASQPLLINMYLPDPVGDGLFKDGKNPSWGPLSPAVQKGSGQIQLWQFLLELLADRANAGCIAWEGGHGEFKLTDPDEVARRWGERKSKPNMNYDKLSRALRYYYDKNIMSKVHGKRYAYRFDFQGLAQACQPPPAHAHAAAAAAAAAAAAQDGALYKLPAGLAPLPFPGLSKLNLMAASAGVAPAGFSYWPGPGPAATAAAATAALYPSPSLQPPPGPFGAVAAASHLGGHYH
# How it was run: as §1
# [11] = target: ETV5 (Homo sapiens, UniProt P41161 1-510); conditions: protein: recombinant; tags: N-terminal GST; dsDNA, one strand shown
# How it was run: as §1
# [12] = target: HSF1 (Homo sapiens, UniProt Q00613 1-529); conditions: protein: recombinant; tags: N-terminal GST; chain copies: 3; dsDNA, one strand shown
# How it was run: as §1
# [13] = target: T8, SPIC (Homo sapiens, UniProt Q8N5J4 1-248); conditions: protein: recombinant; tags: N-terminal GST; dsDNA, one strand shown
# T8 sequence: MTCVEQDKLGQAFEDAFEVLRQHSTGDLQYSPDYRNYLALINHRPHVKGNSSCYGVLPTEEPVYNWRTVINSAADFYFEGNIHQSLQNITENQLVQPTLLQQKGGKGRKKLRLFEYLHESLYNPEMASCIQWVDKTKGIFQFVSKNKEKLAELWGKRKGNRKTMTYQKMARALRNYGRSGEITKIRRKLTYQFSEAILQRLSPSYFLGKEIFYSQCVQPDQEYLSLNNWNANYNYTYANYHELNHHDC
# How it was run: as §1
# [14] = target: ELF4 (Homo sapiens, UniProt Q99607 1-663); conditions: protein: recombinant; tags: N-terminal GST; dsDNA, one strand shown
# How it was run: as §1
# [15] = target: T9, ELK4 (Homo sapiens, UniProt P28324-2 1-405); conditions: protein: recombinant; tags: N-terminal GST; dsDNA, one strand shown
# T9 sequence: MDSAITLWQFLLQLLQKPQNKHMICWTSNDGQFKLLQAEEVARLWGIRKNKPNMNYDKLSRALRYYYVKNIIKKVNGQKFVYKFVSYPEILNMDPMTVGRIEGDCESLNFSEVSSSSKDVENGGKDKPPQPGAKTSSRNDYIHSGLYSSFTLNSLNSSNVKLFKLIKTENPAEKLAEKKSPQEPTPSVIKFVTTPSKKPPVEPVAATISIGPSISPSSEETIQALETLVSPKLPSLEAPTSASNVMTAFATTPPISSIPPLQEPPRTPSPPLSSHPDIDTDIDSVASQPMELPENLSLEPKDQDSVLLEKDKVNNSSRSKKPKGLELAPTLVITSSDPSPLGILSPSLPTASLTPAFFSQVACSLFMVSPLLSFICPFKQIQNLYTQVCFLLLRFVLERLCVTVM
# How it was run: as §1
# [16] = target: T10, ETV2 (Homo sapiens, UniProt O00321 1-342); conditions: protein: recombinant; tags: N-terminal GST; dsDNA, one strand shown
# T10 sequence: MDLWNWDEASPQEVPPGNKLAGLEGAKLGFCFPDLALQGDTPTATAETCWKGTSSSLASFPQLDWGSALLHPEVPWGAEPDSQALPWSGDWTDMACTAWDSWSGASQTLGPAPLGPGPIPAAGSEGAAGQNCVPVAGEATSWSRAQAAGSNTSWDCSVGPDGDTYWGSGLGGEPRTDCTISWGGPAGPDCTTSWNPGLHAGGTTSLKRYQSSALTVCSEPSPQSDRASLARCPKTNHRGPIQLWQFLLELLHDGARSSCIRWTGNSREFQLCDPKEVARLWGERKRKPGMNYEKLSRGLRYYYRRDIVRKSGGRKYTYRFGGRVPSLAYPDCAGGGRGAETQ
# How it was run: as §1
# [17] = target: T11, ELF3 (Homo sapiens, UniProt P78545 1-371); conditions: protein: recombinant; tags: N-terminal GST; dsDNA, one strand shown
# T11 sequence: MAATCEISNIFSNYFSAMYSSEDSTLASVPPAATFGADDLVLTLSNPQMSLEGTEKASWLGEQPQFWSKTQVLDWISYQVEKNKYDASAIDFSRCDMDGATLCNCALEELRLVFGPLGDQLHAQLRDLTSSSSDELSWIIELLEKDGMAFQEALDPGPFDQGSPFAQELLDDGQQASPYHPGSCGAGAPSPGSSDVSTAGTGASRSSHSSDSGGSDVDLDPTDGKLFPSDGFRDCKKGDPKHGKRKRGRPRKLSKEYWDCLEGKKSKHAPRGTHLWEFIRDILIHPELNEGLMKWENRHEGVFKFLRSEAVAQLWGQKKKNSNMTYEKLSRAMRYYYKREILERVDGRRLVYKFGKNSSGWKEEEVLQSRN
# How it was run: as §1
# [18] = target: CRX (Homo sapiens, UniProt O43186 1-299); conditions: protein: recombinant; tags: N-terminal GST; dsDNA, one strand shown
# How it was run: as §1
# [19] = target: ETV1 (Homo sapiens, UniProt P50549 1-477); conditions: protein: recombinant; tags: N-terminal GST; dsDNA, one strand shown
# How it was run: as §1
# Sequence of HSF1 (Q00613 whole entry): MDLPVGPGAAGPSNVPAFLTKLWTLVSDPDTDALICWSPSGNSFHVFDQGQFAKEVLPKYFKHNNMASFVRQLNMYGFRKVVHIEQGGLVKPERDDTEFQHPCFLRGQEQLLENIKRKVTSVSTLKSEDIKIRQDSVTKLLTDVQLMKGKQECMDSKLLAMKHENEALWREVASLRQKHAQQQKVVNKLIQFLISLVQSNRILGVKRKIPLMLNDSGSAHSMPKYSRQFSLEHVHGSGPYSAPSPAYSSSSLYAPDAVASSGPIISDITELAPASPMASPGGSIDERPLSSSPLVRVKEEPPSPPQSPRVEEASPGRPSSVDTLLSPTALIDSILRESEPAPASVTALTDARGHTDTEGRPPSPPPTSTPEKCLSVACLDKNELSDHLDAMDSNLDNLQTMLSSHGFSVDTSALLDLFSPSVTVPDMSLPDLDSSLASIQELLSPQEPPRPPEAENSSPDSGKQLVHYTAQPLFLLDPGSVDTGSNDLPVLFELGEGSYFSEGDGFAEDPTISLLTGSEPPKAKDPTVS
# Sequence of SPIB (Q01892 whole entry): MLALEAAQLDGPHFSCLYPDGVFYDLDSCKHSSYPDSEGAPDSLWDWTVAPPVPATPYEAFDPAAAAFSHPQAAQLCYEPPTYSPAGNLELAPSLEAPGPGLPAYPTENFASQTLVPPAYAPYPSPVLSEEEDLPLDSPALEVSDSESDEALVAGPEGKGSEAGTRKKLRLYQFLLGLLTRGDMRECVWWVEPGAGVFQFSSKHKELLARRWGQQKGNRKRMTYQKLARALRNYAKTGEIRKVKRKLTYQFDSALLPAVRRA
# Sequence of ETV5 (P41161 whole entry): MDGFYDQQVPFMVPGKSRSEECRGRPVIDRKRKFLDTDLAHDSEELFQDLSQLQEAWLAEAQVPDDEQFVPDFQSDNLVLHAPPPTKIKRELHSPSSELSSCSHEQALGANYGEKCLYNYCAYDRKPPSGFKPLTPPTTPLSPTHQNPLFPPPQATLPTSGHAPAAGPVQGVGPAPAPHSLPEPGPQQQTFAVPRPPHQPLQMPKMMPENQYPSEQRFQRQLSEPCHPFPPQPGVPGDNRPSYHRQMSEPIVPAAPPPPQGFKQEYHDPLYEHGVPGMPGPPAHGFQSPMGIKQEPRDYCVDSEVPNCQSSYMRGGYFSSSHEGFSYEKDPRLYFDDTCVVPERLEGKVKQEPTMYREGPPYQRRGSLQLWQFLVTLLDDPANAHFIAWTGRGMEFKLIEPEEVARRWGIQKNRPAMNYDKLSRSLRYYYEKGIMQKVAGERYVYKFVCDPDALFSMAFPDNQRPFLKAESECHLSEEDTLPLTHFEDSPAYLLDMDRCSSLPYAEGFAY
# Sequence of ELF1 (P32519 whole entry): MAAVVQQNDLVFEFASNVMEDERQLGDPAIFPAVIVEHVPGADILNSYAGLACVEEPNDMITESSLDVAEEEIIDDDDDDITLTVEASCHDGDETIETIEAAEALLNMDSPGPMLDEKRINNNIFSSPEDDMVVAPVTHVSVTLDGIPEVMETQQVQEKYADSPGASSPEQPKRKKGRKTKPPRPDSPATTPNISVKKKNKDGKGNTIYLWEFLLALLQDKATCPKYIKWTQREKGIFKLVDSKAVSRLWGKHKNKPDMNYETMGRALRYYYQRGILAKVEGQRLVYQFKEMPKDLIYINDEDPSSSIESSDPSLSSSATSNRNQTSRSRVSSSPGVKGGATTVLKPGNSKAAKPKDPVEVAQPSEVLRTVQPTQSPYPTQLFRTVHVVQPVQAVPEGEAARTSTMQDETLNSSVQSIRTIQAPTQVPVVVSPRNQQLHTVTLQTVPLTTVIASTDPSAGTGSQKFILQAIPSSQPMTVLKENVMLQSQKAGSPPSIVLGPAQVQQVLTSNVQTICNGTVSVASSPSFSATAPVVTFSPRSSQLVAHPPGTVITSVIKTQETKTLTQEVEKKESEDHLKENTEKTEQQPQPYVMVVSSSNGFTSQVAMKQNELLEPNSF
# Sequence of ETV1 (P50549 whole entry): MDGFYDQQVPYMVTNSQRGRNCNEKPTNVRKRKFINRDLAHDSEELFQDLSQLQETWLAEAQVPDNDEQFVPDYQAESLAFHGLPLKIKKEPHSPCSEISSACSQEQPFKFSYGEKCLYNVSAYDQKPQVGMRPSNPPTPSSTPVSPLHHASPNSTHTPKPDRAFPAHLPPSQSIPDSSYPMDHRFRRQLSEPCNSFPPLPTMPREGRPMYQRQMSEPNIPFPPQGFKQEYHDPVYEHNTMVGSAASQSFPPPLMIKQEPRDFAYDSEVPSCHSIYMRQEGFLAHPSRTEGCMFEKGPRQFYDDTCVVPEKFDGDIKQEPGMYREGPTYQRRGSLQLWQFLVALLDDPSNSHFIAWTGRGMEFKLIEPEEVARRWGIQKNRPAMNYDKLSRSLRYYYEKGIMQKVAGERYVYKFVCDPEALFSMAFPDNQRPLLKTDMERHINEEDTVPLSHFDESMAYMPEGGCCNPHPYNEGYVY
# Sequence of CRX (O43186 whole entry): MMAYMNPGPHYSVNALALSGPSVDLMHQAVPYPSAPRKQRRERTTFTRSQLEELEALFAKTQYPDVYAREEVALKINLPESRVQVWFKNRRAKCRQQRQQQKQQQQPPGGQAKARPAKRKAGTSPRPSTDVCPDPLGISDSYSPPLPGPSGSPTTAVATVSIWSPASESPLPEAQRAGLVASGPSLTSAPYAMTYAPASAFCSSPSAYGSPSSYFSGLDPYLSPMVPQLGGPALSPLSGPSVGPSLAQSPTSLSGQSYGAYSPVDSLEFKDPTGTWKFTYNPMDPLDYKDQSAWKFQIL
# Sequence of ELF4 (Q99607 whole entry): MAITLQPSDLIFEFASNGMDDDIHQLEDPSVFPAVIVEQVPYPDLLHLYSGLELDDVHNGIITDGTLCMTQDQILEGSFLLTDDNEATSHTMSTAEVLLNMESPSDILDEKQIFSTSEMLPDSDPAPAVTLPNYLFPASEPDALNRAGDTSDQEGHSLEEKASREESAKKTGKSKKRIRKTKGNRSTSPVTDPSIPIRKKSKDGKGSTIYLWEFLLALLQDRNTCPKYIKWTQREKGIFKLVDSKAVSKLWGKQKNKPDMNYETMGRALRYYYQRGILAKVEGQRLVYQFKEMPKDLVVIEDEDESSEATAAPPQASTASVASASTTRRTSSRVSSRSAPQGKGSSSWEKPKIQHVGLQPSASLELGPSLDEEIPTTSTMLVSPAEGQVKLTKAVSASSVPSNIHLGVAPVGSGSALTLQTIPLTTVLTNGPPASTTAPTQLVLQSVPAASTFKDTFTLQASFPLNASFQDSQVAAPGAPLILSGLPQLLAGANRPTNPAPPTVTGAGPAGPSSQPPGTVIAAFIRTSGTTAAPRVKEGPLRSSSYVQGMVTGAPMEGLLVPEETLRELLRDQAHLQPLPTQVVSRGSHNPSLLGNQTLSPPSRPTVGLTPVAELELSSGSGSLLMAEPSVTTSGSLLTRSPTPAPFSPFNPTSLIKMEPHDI
sequence,measurement,setting,value
ACTTCC,binding signal,[1],"7.89 fold enrichment (6-mer frequency, TF over GST control)"
same,binding signal,[2],"8.92 fold enrichment (6-mer frequency, TF over GST control)"
same,binding signal,[3],"7.33 fold enrichment (6-mer frequency, TF over GST control)"
same,binding signal,[4],"10 fold enrichment (6-mer frequency, TF over GST control)"
same,binding signal,[5],"7.99 fold enrichment (6-mer frequency, TF over GST control)"
same,binding signal,[6],"8.81 fold enrichment (6-mer frequency, TF over GST control)"
same,binding signal,[7],"12.7 fold enrichment (6-mer frequency, TF over GST control)"
same,binding signal,[8],"8.52 fold enrichment (6-mer frequency, TF over GST control)"
same,binding signal,[9],"9.72 fold enrichment (6-mer frequency, TF over GST control)"
same,binding signal,[10],"12.4 fold enrichment (6-mer frequency, TF over GST control)"
same,binding signal,[11],"8.86 fold enrichment (6-mer frequency, TF over GST control)"
same,binding signal,[12],"1.55 fold enrichment (6-mer frequency, TF over GST control)"
same,binding signal,[13],"8.15 fold enrichment (6-mer frequency, TF over GST control)"
same,binding signal,[14],"7.63 fold enrichment (6-mer frequency, TF over GST control)"
same,binding signal,[15],"6.63 fold enrichment (6-mer frequency, TF over GST control)"
same,binding signal,[16],"8.23 fold enrichment (6-mer frequency, TF over GST control)"
same,binding signal,[17],"7.67 fold enrichment (6-mer frequency, TF over GST control)"
same,binding signal,[18],"1.21 fold enrichment (6-mer frequency, TF over GST control)"
same,binding signal,[19],"8.66 fold enrichment (6-mer frequency, TF over GST control)"
